Assay outcomes from PubChem BioAssay.
In the library only some 3.6% were active in any assay of this set; here they are far more common.
mHTT-CaM PPI inh – mHTT-calmodulin interaction abrogation; P42858; AlphaScreen His-mHTT/GST-CaM binding, luminescence; inhibition, % at 15 µM; actives 3.6% (n = 190,000)
Pf apPOL inh – Pf-apPOL DNA polymerase inhibition; Recombinant Pf-apPOL, molecular beacon fluorescence, 1.5 h; inhibition, % at 10 µM; actives 0.25% (n = 210,000); AID 1794808
Each line names hits and unclear results; the compound was inactive in the other large screens. Cut-off read from the data, not from the text of the source: active = inhibition above about 50%; inactive = the rest.

Cc1nnc(NC(=O)CN2CC(c3nc(Cc4ccccc4)no3)C2)s1	none
COc1cccc(C2Nc3ccccc3NC3=C2C(=O)CC(c2ccc(Cl)cc2)C3)c1OC (stereo not drawn)	mHTT-CaM PPI inh 80
COc1ccc2c(c1)c1c3n2CCNC3CCC1 (stereo not drawn)	none
COc1ccc(-c2oc3c(c2C#CC(C)(C)O)C(OCCO)CC3)cc1 (stereo not drawn)	none
COc1ccccc1C(=O)N1CCc2c(c(C(=O)NCc3ccccc3)nn2C)C1	none
CC1CN(CC(O)COc2ccc(C34CC5CC(CC(C5)C3)C4)cc2)CC(C)O1 (stereo not drawn)	none
CCC(=O)N1CCCN(c2ccc(NC(=O)c3ccccc3Cl)cn2)CC1	none
Cc1oc2ccn(Cc3ccc(F)cc3)c(=O)c2c1C(=O)NC(C)C	mHTT-CaM PPI inh 80
O=C(c1cccs1)N1CCCC(c2ccnc(Nc3ccc(F)cc3)n2)C1 (stereo not drawn)	none
CNc1cc(Nc2cccc(C)c2)c2c3c(onc13)-c1ccccc1C2=O	mHTT-CaM PPI inh 89.0
CN(C)c1ccc(-c2c([C@H]3[C@@H]4C=CCC[C@@]4(C)C(=O)N3Cc3ccccc3)ccc3ccccc23)cc1	none
COc1cc2c(cc1/C=C1\SC(=O)N(CCOc3ccc(F)cc3)C1=O)OCO2	none
CC(=O)N1c2c(cc(Br)cc2S(=O)(=O)Nc2c(C)cccc2C)CC1C (stereo not drawn)	none
Cc1ccc(OCC(O)CN2CCN(c3ccccc3F)CC2)cc1C (stereo not drawn)	none
Nc1ccccc1-c1nnc(SCc2ccccc2)[nH]c1=O	none
Nc1nc(NC(=O)c2ccc([N+](=O)[O-])cc2)nn1-c1ccccc1	none
O=C(CN(C1CCCCC1)S(=O)(=O)c1ccccc1)N1CCN(c2ccc(F)cc2)CC1	mHTT-CaM PPI inh 60
CNCC(O)Cn1c2ccccc2c2ccccc21 (stereo not drawn)	none
Fc1ccc(CN2CCc3nc(Nc4ccc5c(c4)OCO5)ncc3C2)c(F)c1	none
CC(=O)N1CCC2(CC1)N=C(c1ccccc1)CC(c1cc(Cl)ccc1O)N2 (stereo not drawn)	mHTT-CaM PPI inh 65
Cc1cc(C(=O)Nc2ccc(NC(=O)c3ccccc3)cc2)ccc1[N+](=O)[O-]	none
CCN1C(=Cc2c3ccccc3cc[n+]2CC)C=Cc2ccccc21	mHTT-CaM PPI inh 63
O=C(c1cccs1)N1CCN(c2cc(N3CCCC3)c(F)cc2[N+](=O)[O-])CC1	none
O=C1CC(c2ccco2)Sc2ccccc2N1Cc1cccc(F)c1 (stereo not drawn)	none
COc1ccc2cccc(NC(=O)c3c[nH]c4ccccc34)c2n1	mHTT-CaM PPI inh 58.1
CC1=C(C#N)C(=O)N(CCO)C(=O)/C1=C/c1ccc(-c2ccc3c(c2)COC3=O)o1	mHTT-CaM PPI inh 60.0
COc1ccc(S(=O)(=O)NCc2ccc(CNS(=O)(=O)c3ccc(OC)cc3)cc2)cc1	mHTT-CaM PPI inh 59
CCCN1CCCCC1c1nc(-c2ccncc2)no1 (stereo not drawn)	none
CCOc1ccc(NC(=O)CN(C)S(=O)(=O)c2ccc3[nH]c4c(c3c2)CCCC4)cc1	none
CC(=O)N1CCc2[nH]c3ccc(C(=O)NCCN(C)C4CCCCC4)cc3c2C1	none
Cc1cc(Nc2ccc(N(C)C)cc2)c2cc(Cl)ccc2n1	mHTT-CaM PPI inh 73
Cc1ccc(C2CC(C(F)F)n3ncc(C(=O)Nc4cnn(Cc5ccccc5C)c4)c3N2)cc1 (stereo not drawn)	mHTT-CaM PPI inh 56
N#CC1=C(N)SC(N)=C(C#N)C1c1ccc([N+](=O)[O-])s1	mHTT-CaM PPI inh 67 (no result: Pf apPOL inh)
CCSc1nnc(C(F)F)n1NS(=O)(=O)c1cc(C)ccc1C	none (no result: Pf apPOL inh)
Cc1cc(NC(=O)Cc2csc(NC(=O)c3ncccn3)n2)no1	mHTT-CaM PPI inh 100
Cc1ccc2c(c1)/C(=C/c1nc3ccccc3c(=O)n1C)C(=O)N2	none
Cc1cc(C)c2c(=O)n(C(=O)c3cccs3)sc2n1	Pf apPOL inh 100.0 (no result: mHTT-CaM PPI inh)
COc1ccc(C2CC(=O)C3=C(C2)Nc2ccccc2NC3c2ccc(C)s2)cc1OC (stereo not drawn)	none
O=C(NCCOc1ccc(-c2ccc(F)cc2)nn1)NCc1ccccc1	none
Oc1cccc2ccc(Oc3cccc4cccnc34)nc12	none
CCCNC(=O)c1cn(-c2ccc(F)cc2)nn1	none
COc1cc(C=C2Oc3c(ccc4c3CN(Cc3ccccn3)CO4)C2=O)cc(OC)c1OC	mHTT-CaM PPI inh 100.3
Cc1ccc(-c2nnc(N3CCC(C(=O)NCc4ccccn4)CC3)o2)cc1	mHTT-CaM PPI inh 76
Cc1nc(-c2cnccn2)nc2c1CCC(=O)N2Cc1ccccc1	none
C=CC(COCc1ccccc1)N(Cc1ccc(OC)cc1)S(=O)(=O)c1ccccc1Br (stereo not drawn)	none
Cc1ccc([N+](=O)[O-])cc1NC(=O)C1CC1	none
O=C(c1cn2c(n1)CSCC2)N1CCC(Cc2ccccc2)CC1	mHTT-CaM PPI inh 57
CCOCC(=O)Nc1ccc(CC(=O)NCC(F)(F)F)cc1	none
O=C1CCCC2=C1C(c1ccc(Cl)cc1)C1C(=O)c3ccccc3C1=N2 (stereo not drawn)	mHTT-CaM PPI inh 66
